Holding throughout (design): species or system human, MV4-11 + K-562 + COLO205 + SK-N-BE2 + OVCAR-8
For test [1], the system named is ACVR1B. The note with it: read-out: apparent Kd, compound concentrations: 100 nM and 1000 nM (sheet 'Samples'), n = 1.
In test [2] the test system is AKT3. The note with it: read-out: apparent Kd; compound concentrations: 100 nM and 1000 nM (sheet 'Samples'), CATDS: 5.7187277937225903E-2; n = 1.
Test [3] concerns CIT. The conditions noted are these: read-out: apparent Kd; compound concentrations: 100 nM and 1000 nM (sheet 'Samples'), CATDS: 5.03714140810754E-2; n = 1.
Test [4] deals with CSNK1A1. The conditions noted are these: read-out: apparent Kd, compound concentrations: 100 nM and 1000 nM (sheet 'Samples'), n = 1.
The subject of test [5] is CSNK1D. The note with it: read-out: apparent Kd; compound concentrations: 100 nM and 1000 nM (sheet 'Samples'), CATDS: 0.22591064083460399; n = 1.
The subject of test [6] is CSNK1E. The conditions noted are these: read-out: apparent Kd; compound concentrations: 100 nM and 1000 nM (sheet 'Samples'), CATDS: 0.181188642263544; n = 1.
The subject of test [7] is MAPK10. The conditions noted are these: read-out: apparent Kd; compound concentrations: 100 nM and 1000 nM (sheet 'Samples'), CATDS: 8.4251059270540496E-2; n = 1.
In test [8] the test system is MAPK14. The note with it: read-out: apparent Kd; compound concentrations: 100 nM and 1000 nM (sheet 'Samples'), CATDS: 0.16940162518750301; n = 1.
In test [9] the test system is MAPK9. The conditions noted are these: read-out: apparent Kd; compound concentrations: 100 nM and 1000 nM (sheet 'Samples'), CATDS: 7.1166451805227196E-2; n = 1.
For test [10], the system named is MAPKAPK2. The conditions noted are these: read-out: apparent Kd; compound concentrations: 100 nM and 1000 nM (sheet 'Samples'), CATDS: 7.7439810634818695E-2; n = 1.
Test [11] has as its system MYLK3. The conditions noted are these: read-out: apparent Kd; compound concentrations: 100 nM and 1000 nM (sheet 'Samples'), CATDS: 7.2718608613227403E-2; n = 1.
The test system of test [12] is RIPK2. The note with it: read-out: apparent Kd, compound concentrations: 100 nM and 1000 nM (sheet 'Samples'), n = 1.
The test system of test [13] is TGFBR1. The note with it: read-out: apparent Kd; compound concentrations: 100 nM and 1000 nM (sheet 'Samples'), CATDS: 5.4047908089072998E-2; n = 1.
The subject of test [14] is ADRBK1. The conditions noted are these: read-out: apparent Kd; compound concentrations: 100 nM and 1000 nM (sheet 'Samples'), CATDS: 5.42741985746545E-2; n = 1.
For test [15], the system named is AKT1. The conditions noted are these: read-out: apparent Kd; compound concentrations: 100 nM and 1000 nM (sheet 'Samples'), CATDS: 5.4273018110040303E-2; n = 1.
The subject of test [16] is AKT2. The note with it: read-out: apparent Kd; compound concentrations: 100 nM and 1000 nM (sheet 'Samples'), CATDS: 6.3448544870815707E-2; n = 1.
Test [17] has as its system CDK17. The conditions noted are these: read-out: apparent Kd; compound concentrations: 100 nM and 1000 nM (sheet 'Samples'), CATDS: 4.6046417847887898E-2; n = 1.
Test [18] deals with CDK6. The note with it: read-out: apparent Kd; compound concentrations: 100 nM and 1000 nM (sheet 'Samples'), CATDS: 4.5600576408269602E-2; n = 1.
In test [19] the test system is LIMK1. The conditions noted are these: read-out: apparent Kd; compound concentrations: 100 nM and 1000 nM (sheet 'Samples'), CATDS: 4.6691533927662399E-2; n = 1.
The subject of test [20] is MAP2K1. The note with it: read-out: apparent Kd, compound concentrations: 100 nM and 1000 nM (sheet 'Samples'), n = 1.
Test [21] relates to MAP2K2. The conditions noted are these: read-out: apparent Kd; compound concentrations: 100 nM and 1000 nM (sheet 'Samples'), CATDS: 5.0543278096989601E-2; n = 1.
For test [22], the system named is NCL. The conditions noted are these: read-out: apparent Kd; compound concentrations: 100 nM and 1000 nM (sheet 'Samples'), CATDS: 4.2837987158590003E-2; n = 1.
Test [23] deals with NQO1. The conditions noted are these: read-out: apparent Kd; compound concentrations: 100 nM and 1000 nM (sheet 'Samples'), CATDS: 5.1571181916601101E-2; n = 1.
The test system of test [24] is PHKG2. The note with it: read-out: apparent Kd; compound concentrations: 100 nM and 1000 nM (sheet 'Samples'), CATDS: 4.0833835587176903E-2; n = 1.
In test [25] the test system is PIM2. The conditions noted are these: read-out: apparent Kd; compound concentrations: 100 nM and 1000 nM (sheet 'Samples'), CATDS: 5.4197855398822901E-2; n = 1.
In test [26] the test system is PIP4K2C. The note with it: read-out: apparent Kd; compound concentrations: 100 nM and 1000 nM (sheet 'Samples'), CATDS: 6.0471713091723403E-2; n = 1.
The subject of test [27] is PRKAG1. The note with it: read-out: apparent Kd; compound concentrations: 100 nM and 1000 nM (sheet 'Samples'), CATDS: 6.5107573303195193E-2; n = 1.
For test [28], the system named is PYGL. The note with it: read-out: apparent Kd; compound concentrations: 100 nM and 1000 nM (sheet 'Samples'), CATDS: 4.9538207783530498E-2; n = 1.
Test [29] concerns VDAC3. The conditions noted are these: read-out: apparent Kd; compound concentrations: 100 nM and 1000 nM (sheet 'Samples'), CATDS: 4.4574473592348701E-2; n = 1.
For test [30], the system named is YES1. The conditions noted are these: read-out: apparent Kd; compound concentrations: 100 nM and 1000 nM (sheet 'Samples'), CATDS: 6.4280508089749694E-2; n = 1.
In test [31] the test system is ZAK. The note with it: read-out: apparent Kd; compound concentrations: 100 nM and 1000 nM (sheet 'Samples'), CATDS: 3.9848277554837802E-2; n = 1.
The subject of test [32] is ACVR1. The conditions noted are these: read-out: apparent Kd; compound concentrations: 100 nM and 1000 nM (sheet 'Samples'), CATDS: 5.3500871089908003E-2; n = 1.
The test system of test [33] is ACVR2B. The note with it: read-out: apparent Kd; compound concentrations: 100 nM and 1000 nM (sheet 'Samples'), CATDS: 0.67080964654625497; n = 1.
In test [34] the test system is BCR. The note with it: read-out: apparent Kd; compound concentrations: 100 nM and 1000 nM (sheet 'Samples'), CATDS: 8.1652957748264393E-2; n = 1.
In test [35] the test system is BMPR1B. The note with it: read-out: apparent Kd; compound concentrations: 100 nM and 1000 nM (sheet 'Samples'), CATDS: 7.3247906456106002E-2; n = 1.
Test [36] concerns CDC7. The note with it: read-out: apparent Kd; compound concentrations: 100 nM and 1000 nM (sheet 'Samples'), CATDS: 4.9206883035311198E-2; n = 1.
The subject of test [37] is CDK4. The conditions noted are these: read-out: apparent Kd; compound concentrations: 100 nM and 1000 nM (sheet 'Samples'), CATDS: 4.8870042780869302E-2; n = 1.
The test system of test [38] is EPHA1. The note with it: read-out: apparent Kd; compound concentrations: 100 nM and 1000 nM (sheet 'Samples'), CATDS: 7.9880542471912896E-2; n = 1.
Test [39] concerns GAK. The note with it: read-out: apparent Kd; compound concentrations: 100 nM and 1000 nM (sheet 'Samples'), CATDS: 0.131761231196901; n = 1.
Test [40] concerns NLK. The note with it: read-out: apparent Kd; compound concentrations: 100 nM and 1000 nM (sheet 'Samples'), CATDS: 5.29869352744404E-2; n = 1.
Test [41] concerns RIPK3. The note with it: read-out: apparent Kd; compound concentrations: 100 nM and 1000 nM (sheet 'Samples'), CATDS: 5.9537511979901002E-2; n = 1.
The subject of test [42] is TGFBR2. The conditions noted are these: read-out: apparent Kd; compound concentrations: 100 nM and 1000 nM (sheet 'Samples'), CATDS: 0.233102504079717; n = 1.

Structures are written as SMILES. Like-named read-outs stand apart in the source and are kept apart here.

Turning to `Nc1nccc(-c2c(-c3ccc(F)cc3)ncn2CCCN2CCOCC2)n1` [SB-216385], the potency estimated from few doses in test [1] (CATDS: 6.1592389938983201E-2) is 1120 nM; in test [2], 1440 nM; in test [3] it was 2400 nM; in test [4] (CATDS: 7.2342208976373404E-2), 712 nM; in [5], 86.6 nM; in test [6], 120 nM. Also, the potency estimated from few doses in test [7] was 493 nM; in test [8], 134 nM; in test [9], 743 nM; in test [10], 601 nM; in test [11], 703 nM; in [12] (CATDS: 6.8187313119451795E-2) it was 834 nM. For the same compound, the potency estimated from few doses in test [13] was 1770 nM.

As for `Cc1nnc(-c2ccc(C)c(-c3ccc(C(=O)Nc4cccc(C#N)c4)cc3)c2)o1` [GW607117X], the potency estimated from few doses in test [1] (CATDS: 5.7242163764382799E-2) was 1170 nM; in test [14], 1290 nM; in [15], 1290 nM; in test [16], 976 nM; in [17], 1810 nM; in test [18], 1850 nM. The potency estimated from few doses in [4] (CATDS: 4.1256570238539701E-2) is 2360 nM; in test [19], 1750 nM; in [20] (CATDS: 5.0029485958775197E-2), 1510 nM; in [21] it was 1480 nM; in [22], 2140 nM; in test [23], 1420 nM. Besides, the potency estimated from few doses in test [24] was 2420 nM; in [25], 1290 nM; in [26], 1060 nM; in test [27], 935 nM; in [28] it was 1550 nM; in test [29] it was 1950 nM. For the same compound, the potency estimated from few doses in test [30] was 955 nM; in test [31], 2580 nM.

As to `Oc1cc(Nc2ccnc3cc(I)ccc23)ccc1F` [GW552771X], the potency estimated from few doses in test [1] (CATDS: 5.5704311303099698E-2) was 1050 nM; in [32], 1220 nM; in test [33] it was 4.54 nM; in [34], 339 nM; in [35], 452 nM; in [36], 1710 nM. For the same compound, the potency estimated from few doses in test [37] is 1760 nM; in test [38] it was 359 nM; in [39], 109 nM; in [20] (CATDS: 4.7289887756517802E-2), 2050 nM; in [40], 1260 nM; in test [12] (CATDS: 0.100310805321257), 204 nM. Moreover, the potency estimated from few doses in test [41] was 838 nM; in test [42], 32.2 nM.

These data come from publication PMC11062922 (Nature Chemical Biology, 2023).
